A selection: hits, their analogues and other compounds. The true share with any hit is near 19%.
CHX counter: affects cycloheximide protein synthesis inhibition readout, counter-screen; cell reporter, cycloheximide protein synthesis inhibition counterscreen; max response, %; 300,000 tested, 12% active; in the data active = max response mostly above about 13%, no sharp cut-off; inactive = mostly below about 14%; also: read at 38.3 µM for the half of the compounds with a filed dose; 0% is about no effect
Lassa entry inh: blocks Lassa virus binding to or entry into cells; Lassa virus pseudotype entry inhibition, cell reporter; Potency, µM (top dose mostly 37.9 µM), for inactives: at the top dose activity change, negative = inhibition, most hits filed as inhibitors; 300,000 tested, 1.2% active; AID 540256; calls by dose curve; tested in HEK293 cells; also: potency is read from the fitted curve at half-maximal effect; % is scaled to controls: 0 for no effect and ±100 for the full control effect; nearly all actives have a fitted effect of over 50% in size
Pf growth 96h: inhibits malaria parasite growth, 96 h | 320,000 tested, 6.9% active | Potency, µM (highest dose often 28.7 µM), without a hit: at the highest dose activity change, negative = inhibition, usual class: inhibitors | P. falciparum luciferase reporter growth, 96 h; also: potency is read from the fitted curve at half-maximal effect; % is scaled to controls: 0 for no effect and ±100 for the full control effect
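P. falciparum expressing integrated firefly luciferase grown in erythrocytes (2% hematocrit, 0.05% parasitemia final) with compounds for 96 hours at 37 C, 5% CO2. Growth inhibition read as loss of luminescence after adding luciferase detection reagent.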
Pf growth 48h: inhibits P. falciparum growth in the first generation, 48 h; Potency, µM (doses to about 28.7 µM), for inactives: top-dose activity change, negative = inhibition, most hits filed as inhibitors; 310,000 tested, 5.9% active; P. falciparum luciferase growth in erythrocytes, 48 h; also: potency is read from the fitted curve at half-maximal effect; % is scaled to controls: 0 for no effect and ±100 for the full control effect
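Luciferase-expressing P. falciparum in infected erythrocytes (2% hematocrit, 0.1% parasitemia final) in RPMI 1640/0.5% Albumax were exposed to compound for 48 hours at 37 C, 5% CO2; growth read as luminescence.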
Shiga toxin inh: Shiga toxin inhibition; Vero cells, Shiga toxin protein synthesis inhibition reporter; inhibition, % at 38.7 µM; 290,000 tested, 9.2% active; AID 2315; in the data active = inhibition mostly above about 28%, no sharp cut-off; inactive = mostly below about 43%; also: 0% is about no effect
MARV entry inh: blocks Marburg virus binding to or entry into cells | Marburg virus pseudotyped entry inhibition, cell reporter | Potency, µM (series often up to 37.8 µM), inactives show at the highest dose activity change, negative = inhibition, usual class: inhibitors | 300,000 tested, 1.8% active; calls by dose curve; tested in HEK293 cells; also: potency is read from the fitted curve at half-maximal effect; % is scaled to controls: 0 for no effect and ±100 for the full control effect
Active calls of the source: *; [ ] = dose if it differs, or a comment. Unless noted, calls follow the shape of the dose curve; as a rule, active = well fitted inhibition curve with a large enough effect; inconclusive = small, poorly fitted or top-dose-only effect, or another doubt; inactive = no such curve, though single readings can be large or run the other way.

How did O=C(C1CCCN(S(=O)(=O)c2cccc3nonc23)C1)N1CCN(c2ccccc2Cl)CC1 (stereo not given) do in these assays?
CHX counter: -3.6; Lassa entry inh: inconclusive; Pf growth 96h: 11.7µM*; Pf growth 48h: 11.7µM*; Shiga toxin inh: -18.0; MARV entry inh: inconclusive

Results for COc1ccc2c(c1)C(=O)[C@@H](O)[C@H](c1ccc(OC)c(Br)c1)O2 ?
CHX counter: 17.9*; Lassa entry inh: inconclusive; Pf growth 96h: 3.29µM*; Pf growth 48h: 3.7µM*; Shiga toxin inh: 42.8*; MARV entry inh: 4.7%

Results for Cc1cc(/C=N/NC(N)=O)c(C)n1-c1ccc(F)cc1 ?
CHX counter: -2.6; Lassa entry inh: -18.6%; Pf growth 96h: 79.2%; Pf growth 48h: 1.5%; Shiga toxin inh: -7.5; MARV entry inh: 11.8%

Results for O=C(Nc1ccc(N2CCN(C(=O)c3ccccc3)CC2)cc1)c1ccc(Br)o1 ?
CHX counter: 8.7; Lassa entry inh: -27.5%; Pf growth 96h: 37.3%; Pf growth 48h: inconclusive; Shiga toxin inh: -3.3; MARV entry inh: inconclusive

What do the screens show for `C/C=C\C(=O)Nc1cccc(C2=NOC3(C2)C[C@H](C(N)=O)N(C(=O)/C=C/CC)C3)c1` (stereo not given in full)?
CHX counter: -3.3; Pf growth 96h: 40.9%; Pf growth 48h: 39.8%; Shiga toxin inh: -8.4

How did C(=N\Nc1nc2ccccc2[nH]1)/c1ccncc1 do in these assays?
CHX counter: 32.5*; Lassa entry inh: inconclusive; Pf growth 96h: -0.1%; Pf growth 48h: inconclusive; Shiga toxin inh: 69.0*; MARV entry inh: inconclusive

How did O=C1S/C(=C\C=C\c2ccco2)C(=O)N1c1ccccc1 do in these assays?
CHX counter: 38.2*; Lassa entry inh: inconclusive; Pf growth 96h: 109.4%; Pf growth 48h: 25.8%; Shiga toxin inh: 59.5*; MARV entry inh: inconclusive

What do the screens show for `CCCOc1ccc(N2C(=O)CC(N(CCc3ccc(OC)c(OC)c3)C(=O)c3ccccc3)C2=O)cc1` (stereo not given)?
CHX counter: -1.2; Pf growth 96h: 11.3%; Pf growth 48h: -21.7%; Shiga toxin inh: -6.5

What do the screens show for `O=C(Nc1nc2ccccc2n1CCOc1ccc(Cl)cc1)c1ccco1`?
CHX counter: 20.1*; Pf growth 96h: inconclusive; Shiga toxin inh: 48.8

What do the screens show for `CCSc1nnc(-c2cccnc2)n1-c1ccc(Cl)c(C)c1`?
CHX counter: -1.5; Lassa entry inh: -3.0%; Pf growth 96h: 11.7µM*; Shiga toxin inh: -13.5; MARV entry inh: -33.4%

What do the screens show for `O=C(Nc1ccc(F)cc1)c1ccc2snnc2c1`?
CHX counter: 29.1*; Lassa entry inh: 3.9%[46.1 µM]; Pf growth 96h: 22.5%; Pf growth 48h: 81.1%; Shiga toxin inh: 51.9*; MARV entry inh: 7.1%[46.1 µM]

How did CCCOc1ccccc1N1C(=O)CC(N(O)c2ccccc2)C1=O (stereo not given) do in these assays?
CHX counter: 13.6*; Lassa entry inh: -25.0%; Pf growth 96h: 19.7%; Pf growth 48h: 1.4%; Shiga toxin inh: 27.9; MARV entry inh: 8.8%[46.1 µM]

How did CCSc1nc(N)nc(-c2cccs2)c1C#N do in these assays?
CHX counter: 30.8*; Lassa entry inh: 7.0%; Pf growth 96h: 58.3%; Pf growth 48h: 53.7%; Shiga toxin inh: 67.9*; MARV entry inh: -0.1%

What do the screens show for `CCN(c1ccc(C)c(C)c1)S(=O)(=O)c1ccc2c(c1)CCN2C(=O)CCC(=O)O`?
CHX counter: -3.3; Lassa entry inh: 13.1%; Pf growth 96h: inconclusive; Shiga toxin inh: -6.2; MARV entry inh: 0.3%

How did COC(=O)c1ccccc1NC(=O)c1cc(-c2cccs2)on1 do in these assays?
CHX counter: -1.8; Lassa entry inh: -2.1%; Pf growth 96h: -6.6%; Pf growth 48h: 7.7%; Shiga toxin inh: -12.5; MARV entry inh: -27.3%

How did CN1c2ccccc2-c2nc3ccccc3n2C1c1ccncc1 (stereo not given) do in these assays?
CHX counter: 7.2; Lassa entry inh: inconclusive; Pf growth 96h: inconclusive; Pf growth 48h: inconclusive; Shiga toxin inh: -16.0; MARV entry inh: -12.9%

What do the screens show for `CC(C)CCOC(=O)C[N+](C)(C)CCOC1CC2CCC1(C)C2(C)C` (stereo not given)?
CHX counter: 0.9; Pf growth 96h: 246.2%; Pf growth 48h: inconclusive; Shiga toxin inh: -6.7

Results for COc1ccccc1C(=O)Nc1ccc2c(C)cc(=O)oc2c1 ?
CHX counter: 35.1*; Lassa entry inh: inconclusive; Pf growth 96h: 9.1%; Pf growth 48h: 136.5%; Shiga toxin inh: 106.9*; MARV entry inh: inconclusive

Results for O=C(CN(c1ccccc1Cl)S(=O)(=O)c1ccccc1)NCc1ccccc1 ?
CHX counter: 6.9; Lassa entry inh: -11.9%[46.1 µM]; Pf growth 96h: 11.7µM*; Pf growth 48h: inconclusive; Shiga toxin inh: 21.4; MARV entry inh: -21.9%[46.1 µM]

What do the screens show for `Cc1ccc(OCC(=O)NNC(=O)C(=O)NC(C)(C)C)cc1`?
CHX counter: -2.8; Lassa entry inh: 3.9%; Pf growth 96h: 34.9%; Pf growth 48h: 19.3%; Shiga toxin inh: -13.2; MARV entry inh: -2.4%

Results for Cc1ccc(-c2cc(C(=O)N/N=C/c3c(C)nn(-c4ccccc4)c3C)n[nH]2)s1 ?
CHX counter: 1.4; Lassa entry inh: 8.2µM*; Pf growth 96h: 59.8%; Pf growth 48h: inconclusive; Shiga toxin inh: -8.0; MARV entry inh: inconclusive

What do the screens show for `Cc1noc(C)c1S(=O)(=O)NCc1ccc2c(c1)OCO2`?
CHX counter: -3.9; Pf growth 96h: 33.7%; Shiga toxin inh: 1.1

Results for COc1cc(/C=N\NC(=O)CC(=O)NCCc2ccccc2)ccc1O ?
CHX counter: 0.7; Lassa entry inh: -13.1%; Pf growth 96h: 10.4µM*; Pf growth 48h: -0.9%; Shiga toxin inh: -4.3; MARV entry inh: inconclusive

How did O=C(N/N=C/c1ccc(O)cc1)c1cccc(N/N=C/c2ccc(O)cc2)c1 do in these assays?
CHX counter: 36.7*; Pf growth 96h: 50.1%; Pf growth 48h: 262.4%; Shiga toxin inh: 60.4*

Results for C(=N\Nc1ccccn1)/c1ccc(N2CCOCC2)cc1 ?
CHX counter: 47.2*; Lassa entry inh: inconclusive; Pf growth 96h: 0.0%; Pf growth 48h: inactive; Shiga toxin inh: 71.2; MARV entry inh: inconclusive

What do the screens show for `CN(c1nc(-c2ccc(Br)cc2)cs1)C1CCS(=O)(=O)C1` (stereo not given)?
CHX counter: 19.3*; Lassa entry inh: 8.4%[46.1 µM]; Pf growth 96h: 20.6%; Pf growth 48h: 130.5%; Shiga toxin inh: 43.5; MARV entry inh: inconclusive

How did CCc1nc2ccc(C(=O)NCc3cc(OC)ccc3OC)cc2nc1CC do in these assays?
Lassa entry inh: -19.6%[46.1 µM]

Results for Cc1cccc2sc(NC(=O)Cn3c(C)csc3=O)nc12 ?
Lassa entry inh: inconclusive; Pf growth 96h: 34.3%; Pf growth 48h: -16.3%; MARV entry inh: -16.7%

Results for O=C(c1ccccc1)c1cnc(-c2ccccc2)s1 ?
CHX counter: 9.4; Lassa entry inh: inconclusive; Pf growth 96h: 273.8%; Pf growth 48h: -9.6%; Shiga toxin inh: 47.4; MARV entry inh: inconclusive

What do the screens show for `COc1cnc(N(C)C)nc1Sc1cccc(Cl)c1`?
CHX counter: -2.5; Lassa entry inh: -3.6%; Pf growth 96h: inconclusive; Shiga toxin inh: -11.4; MARV entry inh: inconclusive
